# Source: PubChem (NMMLSC)
# Sampled rows, rich in hits. Any-hit rate of the full collection: about 1.2%.
# RGS7-Gao = regulators of human RGS7-Galphao interaction | Multiplexed bead flow cytometry, RGS7-Galphao binding; actives lie on both sides | hit rate 0.35% among 220,000 | P09471 | AID 1439 | binding response (% of control), % at 10 µM; in the data active = binding response below about 49% or above about 150%; inconclusive = no clear call, values can overlap the other calls; inactive = in between;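 also: fluorescent Galphao held in activated GDP-AlF4 state binding bead-coupled RGS7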
# Target sequence (P09471 whole entry, looked up): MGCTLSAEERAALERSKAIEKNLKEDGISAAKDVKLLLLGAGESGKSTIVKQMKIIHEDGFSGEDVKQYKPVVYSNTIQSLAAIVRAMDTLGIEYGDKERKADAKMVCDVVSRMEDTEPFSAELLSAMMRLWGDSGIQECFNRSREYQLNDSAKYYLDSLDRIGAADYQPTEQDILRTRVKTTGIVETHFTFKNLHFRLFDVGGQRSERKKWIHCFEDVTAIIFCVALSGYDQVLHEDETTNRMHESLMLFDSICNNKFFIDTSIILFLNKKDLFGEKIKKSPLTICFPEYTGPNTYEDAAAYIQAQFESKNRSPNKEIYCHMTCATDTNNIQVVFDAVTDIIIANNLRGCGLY
# RGS4-Gao reg = human RGS4-Galphao interaction regulation | P09471 | binding response (% of control), % at 10 µM | hit rate 0.33% among 220,000 | Multiplexed bead flow cytometry, RGS4-Galphao binding; actives lie on both sides | AID 1415; in the data active = binding response below about 49% or above about 150%; inactive = in between;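 also: fluorescent Galphao activated with aluminum fluoride binding bead-coupled RGS4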
# RGS8-Gao reg = modulates binding of RGS8 to human Galphao. hit rate 0.34% among 220,000. AID 1423. response (percent of control binding), % at 10 µM. multiplexed bead flow cytometry; actives lie on both sides; in the data active = response below about 60% or above about 140%; inactive = in between;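 also: Galphao activated as the GDP aluminium fluoride complex binding bead-coupled RGS8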
# Avidin bead fluor = compound fluoresces at 488/530 nm on avidin beads. AID 1775. fluorescence (KMESF) at 10 µM. compound fluorescence 488/530 nm, flow cytometry; hits give high values. hit rate 0.38% among 220,000; in the data active = fluorescence above about 47
# GSH fluor = compound fluoresces at 488/530 nm on GSH beads | fluorescence (KMESF) at 10 µM | GSH beads flow cytometry, compound fluorescence 488/530 nm; hits give high values | hit rate 0.25% among 190,000; in the data active = fluorescence above about 89;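 also: glutathione beads carrying GST-tagged Bcl family fusion proteins plus one bare bead set; values are compound well signal with DMSO vehicle wells as background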
# RGS16-Gao HTS = RGS16-Galphao interaction regulator (human) | O15492+P09471 | bead-based flow cytometry RGS16-Galphao binding, fluorescence; actives lie on both sides | binding response (% of control), % at 10 µM | hit rate 0.38% among 220,000 | AID 1441; call rule not given here;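 also: Galphao activated by GDP with aluminum fluoride before binding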
# Target sequence (O15492 whole entry, looked up): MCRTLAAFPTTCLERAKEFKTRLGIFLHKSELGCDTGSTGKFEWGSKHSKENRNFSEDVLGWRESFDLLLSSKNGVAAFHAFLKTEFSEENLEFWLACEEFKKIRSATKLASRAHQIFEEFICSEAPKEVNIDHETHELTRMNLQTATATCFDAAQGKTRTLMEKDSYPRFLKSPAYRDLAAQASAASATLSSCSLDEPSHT
# Target sequence (P09471 whole entry, looked up): as the sequence (P09471 whole entry, looked up) above
# Numbers without * were called inactive; ? = inconclusive; nt = no result shown.
SMILES,RGS7-Gao,RGS4-Gao reg,RGS8-Gao reg,Avidin bead fluor,GSH fluor,RGS16-Gao HTS
COc1ccc(NC(=O)NCCCN2CCN(c3cc(C)ccc3C)CC2)cc1,99.6,104.6,102.6,6,17,100.8
CC(=O)Nc1ccc(S(=O)(=O)N2CCN(c3ccccn3)CC2)cc1,111.4,97.6,95.6,65*,25,98.7
O=C(Nc1ccc2c(c1)OCO2)C1CCN(C(=O)c2ccc([N+](=O)[O-])cc2)CC1,92.7,95.3,95.5,23,14,98.9
Cc1onc(-c2ccccc2)c1C(=O)N/N=C/C=C/c1ccccc1,?,101.1,101.3,6,nt,104.4
CC(C)OCCCNC(=S)Nc1ccc(S(N)(=O)=O)cc1,122.1,98.0,90.5,0,2,63.0
Cc1onc(-c2c(Cl)cccc2Cl)c1NC(=O)N(C)N,?,134.5,106.1,49*,nt,130.9
CC(=O)OCC(=O)NCc1ccc2c(c1)OCO2,106.0,104.8,103.3,8,46,110.0
CCn1c(COc2ccc(=O)n(-c3ccccc3)n2)nnc1SCc1cccc(OC)c1,-3.1*,-20.1*,13.1*,-1,12,-13.3*
Cc1ccccc1-n1cnnc1SCC(=O)N1CCN(c2ccccc2)CC1,107.3,104.0,101.2,50*,15,101.7
CCCCSCc1ccc(C(=O)O)o1,91.4,89.5,99.6,5,131*,103.3
O=C(NCCN1CCN(Cc2ccccc2)CC1)C1c2ccccc2C(=O)N2CCc3ccccc3C12 (stereo not given),149.8,112.5,100.0,112*,20,100.5
Cc1nn(Cc2cccc(C(N)=O)c2)c(C)c1Br,?,98.5,101.0,6,nt,106.4
COC(=O)CC1C(=O)NCCN1C(=O)CSc1nnc(Nc2ccc(C)cc2)s1 (stereo not given),106.0,99.1,101.0,17,260*,103.3
CC1(C)Oc2ccc3ccc(=O)oc3c2-c2cnoc21,149.5,109.4,100.3,56*,17,105.4
O=C(CCCCCN1C(=O)c2ccccc2C1=O)Oc1ccc2c3c(c(=O)oc2c1)CCC3,94.3,94.7,101.4,16,16,97.3
Cc1ccc(C(=O)O)cc1NC(=O)c1cccs1,95.4,98.5,101.9,7,95*,98.0
O=C1C(c2ccnc3ccccc23)=C(O)c2ccccc21,105.9,106.5,104.0,4,128*,106.5
Cc1noc(C)c1COC(=O)CCCc1c[nH]c2ccccc12,84.4,82.2,93.7,6,258*,90.1
O=C(O)c1cc(-c2cccnc2)nn1-c1ccccn1,99.8,99.0,99.0,7,260*,106.0
COc1ccc(CNCCSc2nnnn2C)c(OC)c1OC,107.2,104.1,105.3,13,13,107.2
CCOC(=O)N1CCN(Cc2nc3c(c(=O)[nH]c(=O)n3C)n2Cc2cc(C)ccc2C)CC1,95.7,98.3,100.5,11,24,96.4
CC(C)(C)NC(=O)c1ccc2c(c1)N(CC(=O)N1CCN(c3ccc(F)cc3)CC1)C(=O)C(C)(C)O2,96.3,100.4,100.0,6,26,97.3
COC(=O)C1CCN(C(=O)C(C)Oc2ccc(Cl)cc2Cl)CC1 (stereo not given),137.9,108.5,102.5,57*,28,104.4
CN1CCN(CC(O)(c2ccc(Cl)cc2)c2ccc(Cl)cc2)CC1,?,105.8,102.7,13,12,101.7
O=C(OCC(=O)N1CCOCC1)c1ccc2c(c1)OCCO2,29.8*,32.1*,41.9*,1,12,-154.4
SMILES,RGS7-Gao,RGS4-Gao reg,RGS8-Gao reg,Avidin bead fluor,GSH fluor,RGS16-Gao HTS
Cc1occc1-c1nnc(SCCCC(=O)c2ccc(F)cc2)n1C,95.2,96.3,100.2,8,259*,93.4
NCC12CC3CC(CC(O)(C3)C1)C2,101.4,103.0,102.8,7,262*,102.3
Cc1ccc(C(=O)NCCc2nc3ccccc3[nH]2)cc1[N+](=O)[O-],100.1,102.1,108.7,3,5,136.7
O=C(CN1CCN(Cc2ccc(Cl)cc2)C1=O)NCCCN1CCN(c2ccc(F)cc2)CC1,96.7,94.8,94.5,17,24,97.2
COc1ccc(-c2nnn(CC(=O)N3CCOCC3)n2)cc1,118.2,99.5,97.5,79*,34,94.6
COc1ccc(CN2CCN(c3cccc(C)c3C)CC2)cc1OC,98.7,100.8,100.6,11,54,100.1
CN(Cc1ccccc1)C(=O)C1CCCN(Cc2cccc(Cl)c2)C1 (stereo not given),101.0,99.5,100.3,22,12,101.4
CSc1ncccc1C(=O)Nc1nc2c(C)cccc2s1,102.4,101.3,104.1,13,4,108.9
Cc1cccc(-c2nc3ccccc3c(=O)n2NC(=O)c2ccc([N+](=O)[O-])c(C)c2)c1,147.2,106.7,98.6,73*,19,101.6
CCCCC(=O)Nc1cccc(NC(=O)c2ccc(Br)cc2)c1,137.0,101.1,101.6,49*,14,109.0
Cn1c(=O)c2c(ncn2CC(=O)Nc2ccccc2N2CCOCC2)n(C)c1=O,122.2,105.6,99.7,67*,26,103.5
COc1cccc(NC(=O)CSc2ncnc3c2cnn3Cc2ccccc2)c1,96.0,101.8,101.1,12,33,100.9
Cn1cc([N+](=O)[O-])c(C(=O)NCc2cc3cc(Cl)ccc3[nH]2)n1,100.7,102.8,103.8,12,24,110.3
O=C(O)C1C2C=CC(C2)C1C(=O)NCCc1cccc(Cl)c1 (stereo not given),106.4,101.1,99.9,48*,28,106.5
Cc1cc2oc(=O)cc(Cn3ccnc3)c2cc1C,96.5,102.6,98.5,8,273*,102.5
CCn1c(CC(=O)Nc2ccc(C)cc2)nnc1SCC(=O)NCCc1ccccc1,110.6,104.4,100.6,49*,15,106.5
COc1cccc(N2CCN(c3ccc(S(=O)(=O)N4CCCC4)cc3)CC2)c1,106.4,107.6,103.9,7,20,107.8
O=c1[nH]c(CSc2nc3ccccc3o2)nc2c1cnn2-c1ccccc1,100.5,100.9,103.4,8,255*,106.4
CN1C(=O)c2ccccc2Sc2ccc(NC(=O)NC3CC3)cc21,133.2,107.9,100.2,92*,20,105.1
COc1ccc(N2C(=O)C(CC(=O)O)S/C2=C\C(C)=O)cc1 (stereo not given),96.3,94.2,96.9,6,251*,98.6
O=C(Nc1ccc2c(c1)OCO2)N1CCN(c2ncc(C(F)(F)F)cc2Cl)CC1,105.0,103.3,103.7,8,257*,100.2
CC(=O)c1ccc(NC(=O)c2ccc(C)c(Br)c2)cc1,92.4,98.4,92.9,7,18,59.6
COc1ccc(OC)c(/C(O)=C/C(=O)C(=O)Nc2cc(C)cc(C)c2)c1,96.7,97.2,100.5,15,35,100.9
Cc1cc(Nc2ccccc2)c2c([N+](=O)[O-])ccc(C)c2n1,98.3,103.5,101.2,3,7,104.1
COc1cc(-c2csc(N3CCOCC3)n2)cc(OC)c1OC,101.9,102.3,100.7,7,263*,104.7
